Laboratory results: the supplement of paper PMC9135407
Where “and” joins values, the source holds several entries; their conditions need not be identical. Equal entries are not always repeated. Structures can show the parent of a compound that is named as a salt. In all, about 5,800 compounds went through this assay and about 620 (11%) showed activity. Many of the other results were omitted from the sample, so actives are more common in it than they were. A number with no mark means an inactive call.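 Rule for the calls: active = score above a cut-off or among the top three wells of a plate; in these data no inactive exceeds 0.85.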

Test system: primary human hepatic stellate cells (donor 1)
Assay: scaled lipid accumulation score (0 = DMSO-like, 1 = nortriptyline-like); higher = stronger HSC inactivation (lipid re-accumulation), active = hit call of the paper
Conditions: 48 h
[1] = library stock concentration: 3.33 mM
[2] = library stock concentration: 1 mM
[3] = library stock concentration: 10 mM
[4] = library stock concentration: 100 uM
[5] = library stock concentration: 80 uM
[6] = library stock concentration: 400 uM
[7] = library stock concentration: 2 mM
[8] = library stock concentration: 6.8 mM

CCCC(=O)Oc1ccc2[nH]c(C(=O)c3cc4ccccc4[nH]3)cc2c1 [PDGF Receptor Tyrosine Kinase Inhibitor II]
scaled lipid accumulation score [1]: ≤ 0

CC(C)(C)OC(=O)N1CCC(OCc2nc(-c3ccncc3)no2)CC1
scaled lipid accumulation score [2]: 0.013

N#Cc1ccc(NCCNCC(=O)N2CCC[C@H]2C#N)nc1 [NVP DPP 728 dihydrochloride]
scaled lipid accumulation score [3]: ≤ 0

CN1CC[C@]23c4ccccc4N[C@H]1[C@]21CCN(C)[C@H]3Nc2ccccc21 [Calycanthine]
scaled lipid accumulation score: 0.246

CCCC/C=C\CCCCCCCC(=O)OC [Myristoleic Acid methyl ester]
scaled lipid accumulation score [2]: ≤ 0

Cn1cnc(=N)c2[nH]cnc21 [3-Methyladenine]
scaled lipid accumulation score [1]: ≤ 0
scaled lipid accumulation score [3]: ≤ 0

CCCCC/C=C\C\C=C/C=C/C=C/[C@@H](SC[C@H](NC(=O)CC[C@H](N)C(=O)O)C(=O)NCC(=O)O)[C@@H](O)CCCC(=O)O [Leukotriene C4]
scaled lipid accumulation score [4]: ≤ -0.021

Fc1ccc(C(OCCCc2cnc[nH]2)c2ccc(F)cc2)cc1
scaled lipid accumulation score [3]: 0.81

Cc1nc2c(c(=O)[nH]1)CSCC2
scaled lipid accumulation score [3]: ≤ -0.001

CCCCC/C=C\C/C=C\C/C=C\C/C=C\CCCC(=O)O[C@H](COCCCCCCCCCCCCCCCC)COP(=O)([O-])OCC[N+](C)(C)C [Arachidonoyl-PAF]
scaled lipid accumulation score [2]: ≤ -0.021

O=C1Cc2c([nH]c3ccc(Br)cc23)-c2ccccc2N1 [Kenpaullone]
scaled lipid accumulation score [2]: ≤ 0
scaled lipid accumulation score [1]: ≤ 0
scaled lipid accumulation score [3]: ≤ -0.055 and 0.348

CN1C(=O)/C(=C2\Nc3ccccc3\C2=N\O)c2ccc(Br)cc21 [GSK-3 Inhibitor IX, Control, MeBIO]
scaled lipid accumulation score [1]: 1.07 (active)

COC(=O)C(N)CS (configuration not stated) [Mecysteine hydrochloride]
scaled lipid accumulation score [3]: ≤ 0

O=C(O)CCC/C=C\C[C@@H]1[C@@H](/C=C/[C@@H](O)C2Cc3ccccc3C2)[C@@H](F)C[C@@H]1O
scaled lipid accumulation score [2]: ≤ 0

CC(=O)OCC1=C(C(=O)O)N2C(=O)[C@@H](NC(=O)CSc3ccncc3)[C@H]2SC1 [Cephapirin sodium]
scaled lipid accumulation score (library stock concentration: 4.5 mM): ≤ -0.001
scaled lipid accumulation score [3]: ≤ 0

CCOC(=O)c1ccc(N=Nc2ccc(O)c(CC(=O)O)c2)cc1
scaled lipid accumulation score [2]: ≤ 0

CC#CCC(C)[C@H](O)/C=C/[C@@H]1[C@H]2C/C(=C/CCCC(=O)O)C[C@H]2C[C@H]1O (stereo partly drawn) [5-cis Iloprost]
scaled lipid accumulation score [2]: 0.135

CCCCC[C@H](O)/C=C/[C@@H]1[C@H]2C/C=C\CCCC(=O)O[C@H]2C[C@H]1O [Prostaglandin F2.alpha. 1,9-lactone]
scaled lipid accumulation score [2]: ≤ 0

CCN(CCO)CCCOc1ccc2c(Nc3cc(CC(=O)Nc4cccc(F)c4)[nH]n3)ncnc2c1 [Barasertib (AZD1152-HQPA)]
scaled lipid accumulation score [1]: ≤ 0
scaled lipid accumulation score [3]: ≤ 0

COc1ccc(Cl)cc1NC(=O)Nc1cc(C)nc2ccccc12 [listing 1 of 2 here]
scaled lipid accumulation score [1]: 0.097
scaled lipid accumulation score [3]: 0.391

COc1ccc(Cl)cc1NC(=O)Nc1cc(C)nc2ccccc12 [listing 2 of 2 here]
scaled lipid accumulation score [3]: 1.1 (active)

CCn1cc(NC(=S)Nc2cc(Cl)ccc2OC)c(C(N)=O)n1
scaled lipid accumulation score [1]: ≤ -0.009
scaled lipid accumulation score [3]: 0.111

COc1ccc(Cl)cc1NC(=O)Nc1cc(C)nc2ccccc12 [IGF-1R Inhibitor II]
scaled lipid accumulation score [1]: 0.188

O=C(CCSCc1ccco1)NNC(=O)N1Cc2ccccc2Oc2ccc(Cl)cc21
scaled lipid accumulation score [3]: ≤ 0

CC1CCN=C(N)S1 (configuration not stated) [AMT hydrochloride]
scaled lipid accumulation score [3]: 0.018

CC1CCN=C(N)S1 (configuration not stated)
scaled lipid accumulation score [3]: ≤ 0

O=C(c1ccc(C(=O)N2CCC(N3CCCC3)CC2)c(Nc2ccccc2)c1)N1CCC(N2CCCC2)CC1
scaled lipid accumulation score [5]: ≤ 0
scaled lipid accumulation score [6]: ≤ 0
scaled lipid accumulation score [7]: ≤ 0
scaled lipid accumulation score [1]: ≤ 0
scaled lipid accumulation score [3]: 0.002 and ≤ 0

O=C(c1ccc(Nc2nccc(-c3cc4ccccc4s3)n2)cc1)N1CCC(N2CCCC2)CC1 [IKK-16 (IKK Inhibitor VII)] [listing 1 of 2 here]
scaled lipid accumulation score [1]: 1.04 (active)

O=C(c1ccc(Nc2nccc(-c3cc4ccccc4s3)n2)cc1)N1CCC(N2CCCC2)CC1 [IKK Inhibitor VII]
scaled lipid accumulation score [1]: 1.06 (active)

O=C(c1ccc(Nc2nccc(-c3cc4ccccc4s3)n2)cc1)N1CCC(N2CCCC2)CC1
scaled lipid accumulation score [3]: 0.18

O=C(c1cncc(Br)c1)N1CCC(N2CCCC2)CC1
scaled lipid accumulation score [5]: ≤ 0
scaled lipid accumulation score [6]: ≤ 0
scaled lipid accumulation score [7]: ≤ 0
scaled lipid accumulation score [1]: ≤ -0.009
scaled lipid accumulation score [3]: ≤ 0

O=C(c1ccc(Nc2nccc(-c3cc4ccccc4s3)n2)cc1)N1CCC(N2CCCC2)CC1 [IKK-16 (IKK Inhibitor VII)] [listing 2 of 2 here]
scaled lipid accumulation score [3]: 0.246

O=C(Cc1cccs1)N[C@@H]1C(=O)N2C(C(=O)[O-])=C(C[n+]3ccccc3)CS[C@H]12 [Cephaloridine]
scaled lipid accumulation score [3]: ≤ 0

COc1ccc2cc([C@H](C)CO)ccc2c1 [Naproxol]
scaled lipid accumulation score (library stock concentration: 9.2 mM): ≤ 0
scaled lipid accumulation score [3]: 0.031

O=c1cc(CN2CCOCC2)occ1OCCCCCSc1ccnc2cc(C(F)(F)F)ccc12
scaled lipid accumulation score [1]: ≤ -0.009
scaled lipid accumulation score [3]: 0.475

CCCCC[C@H](O)/C=C/[C@H]1[C@H](O)CC(=O)[C@@H]1C/C=C/CCCC(=O)O [5-trans Prostaglandin E2]
scaled lipid accumulation score [2]: ≤ 0

COC(=O)Nc1nc2cc(C(=O)c3cccs3)ccc2[nH]1 [Nocodazole] [listing 1 of 2 here]
scaled lipid accumulation score [1]: 0.021
scaled lipid accumulation score (library stock concentration: 6.6 mM): 0.262

COC(=O)Nc1nc2cc(C(=O)c3ccccc3)ccc2[nH]1 [Mebendazole]
scaled lipid accumulation score: ≤ 0
scaled lipid accumulation score [8]: 0.082
scaled lipid accumulation score [3]: 0.402 and 0.071

COC(=O)Nc1nc2cc(C(=O)c3ccccc3)ccc2[nH]1 [Mebendazol]
scaled lipid accumulation score [8]: 0.097

COC(=O)Nc1nc2cc(C(=O)c3cccs3)ccc2[nH]1 [Nocodazole] [listing 2 of 2 here]
scaled lipid accumulation score: 0.883 (active)

CCCNS(=O)(=O)Nc1ncnc(OCCOc2ncc(Br)cn2)c1-c1ccc(Br)cc1 [Macitentan]
scaled lipid accumulation score [1]: ≤ -0.009
scaled lipid accumulation score [3]: ≤ 0

CCCCCCCCCCCCC/C=C/[C@@H](O)[C@@H](N)CO [Sphingosine]
scaled lipid accumulation score [2]: ≤ -0.021

CCCCCCCCCCCCC/C=C/[C@@H](O)[C@H](CO)N(C)C [N,N-Dimethylsphingosine] [listing 1 of 2 here]
scaled lipid accumulation score [2]: 0.185

CCCCCCCCCCCCC/C=C/[C@@H](O)[C@H](CO)N(C)C [N,N-Dimethylsphingosine] [listing 2 of 2 here]
scaled lipid accumulation score [2]: 0.965 (active)

Nc1nc(NCC2CCC(CNS(=O)(=O)c3cccc4ccccc34)CC2)nc2ccccc12 (configuration not stated)
scaled lipid accumulation score [3]: 0.415

O=C(/C=C/c1ccc(/C=C/C(=O)Nc2ccc(C3=NCCN3)cc2)cc1)Nc1ccc(C2=NCCN2)cc1 [GW 4869 (hydrochloride hydrate)]
scaled lipid accumulation score [2]: 0.115

CCCCC[C@H](O)/C=C/[C@H]1[C@H](O)CC(=O)[C@@H]1C/C=C/CCCC(=O)Oc1ccc(NC(C)=O)cc1 [Prostaglandin E2 p-acetamidophenyl ester]
scaled lipid accumulation score [2]: ≤ 0

C[C@@H](O)CCC[C@H](O)/C=C/C1=C(C/C=C\CCCC(=O)O)C(=O)CC1 [19(R)-hydroxy Prostaglandin B2]
scaled lipid accumulation score [2]: ≤ 0

Fc1ccc([C@@H]2CCNC[C@H]2COc2ccc3c(c2)OCO3)cc1.O=C(O)/C=C\C(=O)O [Paroxetine]
scaled lipid accumulation score [3]: 1.02 (active)

Fc1ccc([C@@H]2CCNC[C@H]2COc2ccc3c(c2)OCO3)cc1.O=C(O)/C=C\C(=O)O [Paroxetine maleate]
scaled lipid accumulation score [3]: 1.14 (active)

CN1CCC(c2c(O)cc(O)c3c(=O)cc(-c4ccccc4Cl)oc23)C1CO (configuration not stated) [Riviciclib]
scaled lipid accumulation score [5]: 0.019
scaled lipid accumulation score [6]: 0.272
scaled lipid accumulation score [7]: ≤ -0.001
scaled lipid accumulation score [3]: 0.002

COC(=O)/C=C/c1cc(O)ccc1O [Methyl 2,5-dihydroxycinnamate]
scaled lipid accumulation score [3]: 0.182

CC#CCOC(=O)c1c(C)nc2sc3c(c2c1N)CCC(O)C3 (configuration not stated) [listing 1 of 2 here]
scaled lipid accumulation score [3]: 0.882 (active)

CC#CCOC(=O)c1c(C)nc2sc3c(c2c1N)CCC(O)C3 (configuration not stated) [listing 2 of 2 here]
scaled lipid accumulation score [3]: 1.72 (active)

Cc1cccc(C2CN(C)CCc3c2cc(O)c(O)c3Cl)c1 (configuration not stated)
scaled lipid accumulation score [3]: 0.086

CCN(CC)CC#CCOC(=O)C(O)(c1ccccc1)C1CCCCC1 (configuration not stated) [Oxybutynin chloride]
scaled lipid accumulation score: 0.397
scaled lipid accumulation score [1]: 0.234
scaled lipid accumulation score (library stock concentration: 5.1 mM): 0.317
scaled lipid accumulation score [3]: 0.48

CCN(CC)CC#CCOC(=O)C(O)(c1ccccc1)C1CCCCC1.Cl (configuration not stated) [Oxybutynin Chloride]
scaled lipid accumulation score [3]: 0.862 (active)

CC[N+](C)(CC)CCOC(=O)C(O)(c1ccccc1)C1CCCCC1 (configuration not stated)
scaled lipid accumulation score [3]: ≤ 0

CCCCC/C=C\C\C=C/C=C/C=C/[C@@H](SC[C@H](N)C(=O)NCC(=O)O)[C@@H](O)CCCC(=O)O [Leukotriene D4]
scaled lipid accumulation score [4]: ≤ -0.014

N#Cc1cc([N+](=O)[O-])c2sc(C(N)=O)[n+]([O-])c2c1 [Polo-like Kinase Inhibitor II, BTO-1]
scaled lipid accumulation score [1]: ≤ 0

CCCCC/C=C\C=C\[C@@H](O)CCCCCCCC(=O)O
scaled lipid accumulation score [4]: ≤ -0.021

O=C(CN=C(c1ccccc1)c1ccccc1)OCc1ccccc1 [N-(diphenylmethylene) Glycine benzyl ester]
scaled lipid accumulation score [2]: 0.004

C#CCCCCCCCCCNC(=O)Oc1cccc(-c2cccc(C(N)=O)c2)c1
scaled lipid accumulation score [2]: ≤ 0

CCC(=O)Nc1cccc(Oc2nc(Nc3ccc(N4CCN(C)CC4)cc3OC)ncc2Cl)c1 [listing 1 of 3 here]
scaled lipid accumulation score [3]: 0.997 (active)

C=CC(=O)Nc1cccc(Oc2nc(Nc3ccc(N4CCN(C)CC4)cc3OC)ncc2Cl)c1
scaled lipid accumulation score [5]: ≤ 0
scaled lipid accumulation score [6]: ≤ 0
scaled lipid accumulation score [7]: 0.172
scaled lipid accumulation score [1]: 0.507
scaled lipid accumulation score [3]: 0.707 and 0.265

CCC(=O)Nc1cccc(Oc2nc(Nc3ccc(N4CCN(C)CC4)cc3OC)ncc2Cl)c1 [listing 2 of 3 here]
scaled lipid accumulation score [3]: 1.11 (active)

COc1cc(N2CCC(N3CCN(C)CC3)CC2)ccc1Nc1ncc(Cl)c(Nc2ccccc2S(=O)(=O)C(C)C)n1
scaled lipid accumulation score [5]: ≤ 0
scaled lipid accumulation score [6]: 0.087
scaled lipid accumulation score [7]: 0.571
scaled lipid accumulation score [3]: 0.613

C=CC(=O)Nc1cccc(Oc2nc(Nc3ccc(N4CCN(C)CC4)cc3)ncc2Cl)c1
scaled lipid accumulation score [1]: 0.415
scaled lipid accumulation score [3]: 0.711

CCC(=O)Nc1cccc(Oc2nc(Nc3ccc(N4CCN(C)CC4)cc3OC)ncc2Cl)c1 [listing 3 of 3 here]
scaled lipid accumulation score [5]: ≤ -0.001
scaled lipid accumulation score [6]: ≤ -0.001
scaled lipid accumulation score [7]: ≤ -0.001
scaled lipid accumulation score [1]: 0.472
